Measurements from PubChem BioAssay (NCI).
The panel holds about 83,000 compounds, 20% with a hit somewhere; the sample as a whole holds those more often.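 Note: values are percent growth. 100 is the growth of untreated cells, values between 100 and 0 indicate rising inhibition; between -100 and 0 indicates cell death.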 Unmarked numbers belong to inactive results. Calls of active or inactive are those of the source. How the source made its calls: active means growth percent below 10; inactive means the rest.

Key:
Assay in all cases: NCI-60 one-dose screen, 48 h (100 = growth as untreated, 0 = no growth, -100 = all killed)
Details in all cases: 10 µM
HT29 colon = system: HT29 colon
SNB-75 CNS = system: SNB-75 CNS
SNB-19 CNS = system: SNB-19 CNS
U251 CNS = system: U251 CNS
PC-3 prostate = system: PC-3 prostate
SK-MEL-5 melanoma = system: SK-MEL-5 melanoma
UACC-62 melanoma = system: UACC-62 melanoma
LOX IMVI melanoma = system: LOX IMVI melanoma
SK-MEL-28 melanoma = system: SK-MEL-28 melanoma
SK-MEL-2 melanoma = system: SK-MEL-2 melanoma

Structure (SMILES) | growth (HT29 colon) | growth (SNB-75 CNS) | growth (SNB-19 CNS) | growth (U251 CNS) | growth (PC-3 prostate) | growth (SK-MEL-5 melanoma) | growth (UACC-62 melanoma) | growth (LOX IMVI melanoma) | growth (SK-MEL-28 melanoma) | growth (SK-MEL-2 melanoma)
COc1cc(-c2cc(/C=C/C(=O)c3ccc4c(c3)OCO4)[nH]n2)cc(OC)c1OC | 43% | 69.7% | 66.5% | 43% | 59% | 95.9% | 78.9% | 42.8% | 94.3% | 100%
CN1CCC(CNc2cc(C3(C(=O)Nc4cc(C(=O)Nc5ccc(Cl)c(C(F)(F)F)c5)ccc4F)CC3)ncn2)CC1 | -26.6% (active) | 23.1% | -34.1% (active) | -37.5% (active) | -23% (active) | -95.4% (active) | 32.9% | -74.2% (active) | -54.7% (active) | -57.2% (active)
COc1cc(/C=C\c2cc(OC)c(OC)c(OC)c2)cc(NS(=O)(=O)c2ccc(Cl)cc2)c1OC | 5.17% (active) | 49.1% | 58.4% | 20.5% | 13.7% | 24.3% | 39.3% | 35.8% | 70.8% | 17.8%
CN(C)C=Nc1cc(Cl)ccc1Cl | 100% | 89.8% | 95.3% | 115% | 99.8% | 101% | 99.1% | 102% | 102% | 97%
CC(=O)N1C/C(=C/c2ccc(Cl)cc2)C(=O)/C(=C/c2ccc(Cl)cc2)C1 | -62.2% (active) | 30.1% | 15% | -76.8% (active) | -42.4% (active) | -52.1% (active) | -74.6% (active) | -79.6% (active) | -54.2% (active) | -0.636% (active)
C#Cc1ccc(-n2c(/C=C/c3cc(OC)cc(OC)c3)nc3ncccc3c2=O)cc1 | 100% | 55% | 98% | 72% | 68.5% | 60.7% | 85.8% | 76.2% | 96.7% | 53.7%
Cc1ccc(NC(=O)Nc2cccnc2)cc1NC(=O)Nc1cccnc1 | 89.6% | 95.9% | 94% | 79% | 43.4% | 64.3% | 75.7% | 96.6% | 98.8% | 83%
CO/N=C(/C(=O)NC1C(=O)N2C(C(=O)O)=C(COC(N)=O)CSC12)c1ccco1 (stereo not given) | 111% | 91.6% | 95.5% | 107% | 101% | 110% | 103% | 102% | 114% | 100%
COc1cc(-c2cc(C(=O)N3CCN(C(=O)c4ccccc4NCc4ccco4)CC3)nc3cc(-c4ccccc4)nn23)cc(OC)c1OC | 1.33% (active) | 8.05% (active) | 45.4% | 24.7% | 15.8% | 3.81% (active) | 39.7% | 30% | 59.3% | 10.5%
O=C(O)CCCCSc1ncnc2nc[nH]c12 | 106% | 102% | 107% | 95.5% | 99.1% | 101% | 111% | 92.3% | 112% | 92.4%
CCCN(CCC)CCC(O)c1cc2c(c3ccccc13)CCCC2 (stereo not given) | 52.3% | 75.7% | 90.5% | 83.5% | 80.9% | 94.7% | 81.7% | 89% | 98.1% | 108%
NC(=S)N=Nc1c(O)c2ccccc2c2ccccc12 | 98.4% | 75.9% | 38.7% | 26.1% | 47.2% | -99% (active) | -85.1% (active) | 1.8% (active) | 35% | 89%
O=C(N/N=C\c1cc(Cl)ccc1[N+](=O)[O-])c1ccco1 | 107% | 96% | 102% | 97.4% | 100% | 111% | 101% | 103% | 110% | 117%
CCCCCCN1C(=O)C2=C(c3ccc(Cl)cc3)Nc3c(c(C)nn3-c3ccccc3)C2c2ccccc21 (stereo not given) | 98.1% | 83.6% | 89.4% | 87.8% | 76.7% | 92.7% | 94.8% | 94.6% | 96.4% | 91.1%
COc1ccc(/C=C2/CN(CCC#N)C/C(=C\c3ccc(OC)cc3)C2=O)cc1 | -37.6% (active) | 51.4% | 59.6% | -28.3% (active) | -11.7% (active) | -0.858% (active) | -27.5% (active) | -53.7% (active) | 6.16% (active) | 57.3%
Clc1ccc(/C=C2\CCCC3=C2N=C2SC=NN2C3c2ccc(Cl)cc2)cc1 (stereo not given) | 60.7% | 93.2% | 96.5% | 84.6% | 96.3% | 101% | 80.2% | 55.1% | 98.4% | 113%
COc1cc2cc3c(nc2cc1OC)CCN3Cc1ccc(NC(=O)Nc2cc(C(F)(F)F)cc(C(F)(F)F)c2)cc1 | 76.7% | 69.1% | 71.9% | 64.1% | 39.6% | 89.9% | 80.7% | 75.4% | 98.5% | 80.2%
COc1ccc2c(c1)C(=O)c1c-2c(OCCN2CCCCC2)nc2ccc(OC)cc12 | 1.76% (active) | 20.8% | 32.3% | 12% | 43.3% | 22.1% | 20.6% | -52.9% (active) | 72.3% | 7.82% (active)
CCCCCCc1cc(N=Nc2ccc(S(=O)(=O)Nc3cc(C)nc(C)n3)cc2)c(O)cc1O | 95.6% | 91.8% | 103% | 100% | 96.2% | 98.9% | 105% | 96.2% | 115% | 90.5%
CCOC(=O)N1C/C(=C/c2ccc(OC)cc2)C(=O)/C(=C/c2ccc(OC)cc2)C1 | -58.4% (active) | 48.8% | 78% | 12% | 46.5% | 21.6% | 44.6% | -72.2% (active) | 58.6% | 75.1%
CCOC(=O)CNC(=O)CCCCSc1ncnc2nc[nH]c12 | 103% | 95.3% | 109% | 106% | 91% | 93.4% | 94.9% | 102% | 110% | 97.6%
COc1ccc2c(c1)/C(=C\c1c[nH]c3ccc(OC)cc13)C(=O)N2 | 24.9% | 46.7% | 77.3% | 56.2% | 60.6% | 46.3% | 39.3% | 35.9% | 71.7% | 33.4%
CCN(CC)CCC(=O)Nc1cccc2c1C(=O)c1c(c(O)c3ccccc3c1O)C2=O | 57.5% | 38% | 77.3% | 64.6% | 45.4% | 47.6% | 79.6% | 40.6% | 34% | 112%
Cn1c([N+](=O)[O-])cnc1/C=C1\Oc2ccc(Cl)cc2C1=O | -10.1% (active) | 15.7% | -10.5% (active) | -18.2% (active) | -17.9% (active) | -92.7% (active) | -74.2% (active) | -57.5% (active) | -22.1% (active) | -42.2% (active)
Nc1c(C(=O)Nc2cccc3ccccc23)sc2nc3c(cc12)C(=O)CCC3 | 8.98% (active) | 20.7% | 55.3% | 15.2% | 22.6% | 12.2% | 43.2% | 29.7% | 42.8% | 35.5%
CC(=O)CSC(C)=O | 105% | 84.3% | 100% | 98% | 86.6% | 98.9% | 107% | 101% | 95.6% | 116%
O=C(CCCCC(=O)Nc1ccc2c(c1)/C(=C/c1ccc[nH]1)C(=O)N2)NO | 68.7% | 47.7% | 83% | 69.3% | 80.1% | 65% | 68.5% | 94.4% | 60.4% | 59.4%
